Sampled rows, rich in hits. Any-hit rate of the full collection: about 12%.
JMJD2A Tudor: JMJD2A Tudor domain (human) inhibition; O75164; AlphaScreen JMJD2A-Tudor / H3K4me3 peptide binding; Potency, µM (titrated, usually from 114 µM), without a hit: at the top dose activity change, negative = inhibition, most hits filed as inhibitors; hit rate 4.4% among 390,000; further: on the % scale 0 is the no-effect control and ±100 the full control effect; nearly all actives have a fitted effect of over 50% in size
HP1b binding inh: HP1-beta chromodomain-methylated histone interaction inhibition | P83916 | AlphaScreen HP1-beta / biotin-H3K9me3 peptide binding | Potency, µM (titrated, usually from 114 µM), for inactives: top-dose activity change, negative = inhibition, hits mostly inhibitors | hit rate 0.56% among 390,000; further: nearly all actives have a fitted effect of over 70% in size
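Compound inhibition of the preformed complex between 50 nM HP1-beta and 50 nM biotinylated H3K9me3 peptide was read by AlphaScreen. Buffer was PBS pH 7.4 with 0.01% Tween-20. Incubations ran 30 min at room temperature, with 10 ug/mL donor/acceptor beads.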
Sfp inh: blocks B. subtilis Sfp PPTase activity | AID 1490 | Potency, µM, without a hit: largest response in the series, negative = inhibition, hits mostly inhibitors | Q9F4F7 | hit rate 3.5% among 310,000 | Biochemical Sfp PPTase activity, qHTS;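 further: the enzyme is Sfp with the accession as filed and its product quenches rhodamine fluorescence; 0% = enzyme reaction without inhibitor and -100% = no enzyme wells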
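Fluorescence-quenching assay with 15 nM Sfp, 5 uM rhodamine-CoA and 12.5 uM BHQ-2-labelled ybbR peptide in pH 7.6 Hepes/MgCl2 buffer. Enzyme was pre-incubated with compound for 15 min at room temperature. Rate was taken from the 30-min fluorescence change (525/598 nm).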
BAZ2B block: blocks human BAZ2B. AlphaScreen BAZ2B-H3K14Ac peptide displacement. AID 504333. hit rate 4.4% among 360,000. Potency, µM (titrated, usually from 114 µM), for inactives: at the highest dose activity change, negative = inhibition, hits mostly inhibitors. Q9UIF8; further: on the % scale 0 is the no-effect control and ±100 the full control effect; nearly all actives have a fitted effect of over 60% in size
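Multi-concentration screen (max 110 uM) measuring displacement of acetylated histone H3 peptide from BAZ2B by AlphaScreen, using 50 nM protein, 50 nM peptide and 10 ug/mL streptavidin donor plus Ni-chelate acceptor beads.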
G9a inh: G9a (human) methyltransferase inhibition | G9a H3K9 monomethylation, AlphaScreen, 2 h | Potency, µM (titrated, usually from 102 µM), inactives show at the top dose activity, negative = inhibition, most hits filed as inhibitors | hit rate 8.8% among 350,000; further: on the % scale 0 is the no-effect control and ±100 the full control effect; nearly all actives have a fitted effect of over 75% in size
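AlphaScreen detection with an anti-monomethyl H3K9 antibody quantified product after a 2 h room-temperature reaction containing 500 nM biotinylated H3K9 peptide, 20 µM SAM and 20 nM enzyme, which had been preincubated 15 min with compound.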
The depositor's hits bear a star; ? = inconclusive; / = no result shown; [ ] = remark or other dose. The call rests on the fitted dose curve; in most records, active means well fitted curve in the direction sought with a large enough effect; inconclusive means small, poorly fitted or top-dose-only effect, or another doubt; inactive means no such curve, though single readings can be large; an effect the other way counts as inactive or inconclusive. Potency means the concentration at half of the fitted maximal effect.

SMILES	JMJD2A Tudor	HP1b binding inh	Sfp inh	BAZ2B block	G9a inh
COc1ccc(S(=O)(=O)N(C)c2ccc(C(=O)N3CCN(C)CC3)cc2)cc1	3%	28%[57 µM]	6%	-5%	50µM*
O=c1c2ccccc2nc(SCc2cn3ccsc3n2)n1-c1ccccc1	?	2%	-8%	?	10µM*
CC1(C)Nc2cccc3cccc(c23)N1	-31%	-14%	/	/	/
Cc1cccc(NS(=O)(=O)c2ccc3c(c2)[C@H]2C=CC[C@H]2[C@@H](c2ccc(F)cc2)N3)c1	?	?	/	-37%	13µM*
N#C/C(=C\c1ccc(-c2ccc(Br)cc2)o1)C(=O)Nc1ccccc1O	-17%	10%	/	-1%	-24%[59 µM]
CCOc1c(Cl)cc(CNc2ccc3[nH]c(=O)[nH]c3c2)cc1OC	?	-13%	/	-31%	3.5µM*
CCOC(=O)N1CCN(S(=O)(=O)c2ccc(C(=O)N(CCN(CC)CC)c3nc4ccc(C)cc4s3)cc2)CC1	?	-18%	-9%	?	50µM*
O=S(=O)(c1ccc(=S)[nH]c1)N1CCCCC1	-3%	31%	/	-3%	0.79µM*
c1ccc(-c2nnc(SCc3nnc(-c4cccs4)o3)o2)cc1	-12%	26%	-8%	50µM*	?
COc1ccccc1/C=C1\SC(=S)N(CCC(=O)NNC(=O)c2ccccc2O)C1=O	-22%	6%	?	-12%	/
O=C(NCc1cccs1)c1ccc(CSc2nc3cccnc3n2Cc2ccccc2F)cc1	5.6µM*	?	/	8.9µM*	2.5µM*
CC1(C)Cc2c(c(N3CCOCC3)nc3sc(-c4ccc(C(=O)O)o4)c(N)c23)CO1	-32%	-11%	45µM*	?	?
CN1CCN(c2ccccc2NC(=O)c2ccc3c(c2)OCCO3)CC1	-16%	34%	9%	0%	6%[59 µM]
Cc1cccc(OCC(=O)NCc2ccc(F)cc2)c1	0%	34%	14%	-4%	10%[0.501 µM]
Cc1ccccc1NC(=O)CSc1n[nH]c(-c2ccco2)n1	-5%	25%	-7%	-20%	-18%
Cc1noc(C)c1-c1ccc2ncnc(NCc3ccccc3C(F)(F)F)c2c1	-12%	/	6%	/	/
Cc1n[nH]c(C)c1Sc1ccccc1N=Cc1cc([N+](=O)[O-])ccc1O	/	/	-5%	4%	10µM*
O=C(CCc1nc(-c2cccs2)no1)Nc1ccccc1[N+](=O)[O-]	-20%	-18%	/	?	?
CCN(CC)S(=O)(=O)c1cccc(C(=O)N/N=C/c2ccccc2OCC(=O)O)c1	?	0%	?	50µM*	22µM*
O=[N+]([O-])c1ccc(NC(=S)N2CCN(S(=O)(=O)c3ccccc3)CC2)cc1	?	-2%	10%	-30%	50µM*
Cc1csc2nc(CSc3ccc(Cl)cc3)cn12	17%	65%	-6%	7%	22%[12.7 µM]
CN(C)c1ccc(CNC(=O)c2ccc(NC(=O)N3CCCCc4ccccc43)cc2)cc1	35µM*	9%	/	28µM*	?
CCOC(=O)c1ccccc1NC(=O)Cn1c(-c2nonc2N)nc2ccccc21	-3%	32%	28µM*	5%	-2%
CCOC(=O)c1c(NC(=O)CSc2nc3ccccc3o2)sc(C)c1C	-4%	48%	45µM*	-5%	11%[2.33 µM]
O=C1c2ccccc2C(=O)N1c1ccc(O)cc1	-16%	15%	/	/	/
SMILES	JMJD2A Tudor	HP1b binding inh	Sfp inh	BAZ2B block	G9a inh
Cc1ccc(-n2c(-c3ccc(Cl)cc3)n[nH]c2=S)c(C)c1	?	17%	-8%	11%[0.457 µM]	5.6µM*
CCCn1c(-c2ccc(F)cc2)nc2c(N3CCN(Cc4nc(OC)cc(OC)n4)CC3)nc(C)nc21	/	/	-28%	/	/
Nc1ccc(-c2c3ccc(=O)cc-3oc3cc(O)ccc23)cc1C(=O)O	?	?	-11%	?	45µM*
c1cncc(-c2cc(-n3ccnc3)ncn2)c1	/	/	79µM*	/	-39%[0.501 µM]
C1CCC[C@H]2CCCN3CC[C@H](CCCCCC[C@@H]4CCCN5CC[C@H](CC1)OC45)OC23	/	/	37%	/	27%[59 µM]
CCOc1cc(C(=O)Nc2cc(C)ccn2)cc(OCC)c1OCC	-2%	37%	-3%	-3%	-22%
CCCCN(CC)CCCNC(=O)c1cc2cc3ccc(C)cc3nc2o1	-3%	-12%	0%	-8%	11%
COc1ccc(CNC(=O)c2ccc(NC(=O)N3CCSc4ccccc43)cc2)cc1	-2%	37%	/	-10%	3%[59 µM]
CCCS(=O)(=O)N1CC(=O)N(c2ccc(C)c(Cl)c2)C(C)(C(=O)NC2CCCCCC2)C1 (configuration not stated)	-6%	24%	/	3%	-2%[59 µM]
FC(F)(F)c1ccccc1-n1c(-c2cnccn2)n[nH]c1=S	-16%	45%	?	-29%	?
CCCN1CNc2c(c(=O)[nH]c(=S)n2CCC(C)(C)C)C1	-5%	15%	/	/	/
O=C(c1cnccn1)N1CCC2(CC1)CN(Cc1nccs1)C2	/	/	20%	/	0%[12.7 µM]
O=[N+]([O-])c1cc(C(F)(F)F)ccc1NCCNC(=S)Nc1ccc(Cl)cc1	?	-24%	13%	20µM*	28µM*
CCOC(=O)C1=C(CN2CCC(C)CC2)NC(=O)NC1c1ccc(F)cc1 (configuration not stated)	-11%	17%	/	2%	9%[59 µM]
COc1ncc2nc(C)c(=O)n(C[C@H]3CCCO3)c2n1	/	/	24%	/	0%[12.7 µM]
Fc1ccc(N2CCN(C(=S)NCC3CCCO3)CC2)cc1 (configuration not stated)	-8%	22%	7%	-2%	/
O=C(c1ccccn1)N(Cc1cc2ccccc2[nH]c1=O)C1CCCCC1	-5%	11%	-5%	10%	1%
CCn1c(CC(=O)Nc2ccc(Cl)c(Cl)c2)nnc1SCc1ccc(Cl)cc1	-17%	13%	9%	-4%	-8%[59 µM]
CC1C(C#N)=C(SCC(N)=O)NC2=C1C(=O)CC(C)(C)C2 (configuration not stated)	?	3%	-18%	10%	-44%
COC(=O)Cc1cn(-c2ncc(C(F)(F)F)cc2Cl)c2ccccc12	37%	112%	15%	56%	45%[59 µM]
Cc1nc2ccccc2cc1C(=O)N(C)Cc1ccccc1	9%	23%	5%	9%	2%
COc1ccc(CCNC(=O)CCc2ccc(OC)cc2)cc1	-18%	48%	6%	-1%	29%
CC(=O)Oc1ccc2nc(-c3cccs3)oc(=O)c2c1	-5%	16%	-5%	-1%	2%[0.501 µM]
CN(Cc1ccccc1)Cc1c(O)ccc2ccccc12	4µM*	?	-17%	79µM*	8.9µM*
C#CCOCCOCCOCCNc1nc(N2CCN(C(=O)[C@H](CCCCN)n3cc(C(N)CO)nn3)CC2)nc(N2CCN(C(=O)[C@H](CCC(=O)O)n3cc(C(N)Cc4ccc(O)cc4)nn3)CC2)n1 (some centres not stated)	/	/	-30%	18µM*	?
O=[N+]([O-])c1ccc(/C([O-])=C(/C(=S)NCc2ccco2)[n+]2ccccc2)cc1	-33%	-5%	8.9µM*	?	35µM*
O=[N+]([O-])c1ccc(Cl)cc1CN1CCCCCC1	20µM*	?	2%	?	22µM*
CCSc1sccc1C1C(C#N)=C(N)N(c2cccnc2)C2=C1C(=O)CC(C)(C)C2 (configuration not stated)	-17%	18%	-16%	-9%	?

Screens: PubChem BioAssay, National Center for Advancing Translational Sciences (NCATS)
